# In PubChem BioAssay (NCATS):
# Results filed as inconclusive are left out. Activity calls are given as the source filed them. Calls follow the shape of the dose curve; as a rule, active = well fitted cell-killing curve with a large enough effect; inconclusive = small, poorly fitted or top-dose-only effect; inactive = no such curve, though single readings can be large or run the other way.
# Assay: qHTS of pediatric cancer cell lines to identify multiple opportunities for drug repurposing: Confirmatory screen for Rh41 cells (AID 1347123);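 also: 48 h compound exposure; nearly all actives have a fitted effect of over 60% in size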
# Details: Rh41 rhabdomyosarcoma cells, viability/cytotoxicity qHTS; series mostly up to 45.9 µM
# Description: Drug repurposing or repositioning has been offered as a strategy for drug development in oncology programs. This approach has special potential for childhood cancers and other rare or orphan diseases, where the expected return on new drug development has been a disincentive to pharmaceuticals.
# In this project we exploit the poly-pharmacology of drugs to discover new indications via phenotypic screening of a panel of 19 well-characterized cell lines derived from solid tumors seen in children and adolescents. The goal is to identify approved drugs with previously unrecognized anticancer properties that has the potential to reveal new mechanisms and biological processes involved in carcinogenesis or drug resistance. We employed a titration-based paradigm (quantitative high-throughput screening or qHTS), where all compounds were tested at multiple concentrations for their effect on cell viability. Concentration-response curves (CRCs) were derived directly from the primary screen, and both potency and efficacy values were used to identify compounds with robust bioactivity profiles. We screened the NIH Chemical Genomics Center (NCGC) Pharmaceutical Collection (NPC) and Mechanism Interrogation Plate (MIPE) small molecule collections of approved and investigational compounds against these cell lines; and measured metabolically active cells after 48 hours of compound treatment as a proxy for cell viability.
# Assay Submitter: Nathalia J. Martinez, National Center for Advancing Translational Sciences, National Institutes of Health, Rockville, MD, USA; email: natalia.martinez@nih.gov
# [1] Shen, M et al. Quantitative high-throughput phenotypic screening of pediatric cancer cell lines identifies multiple opportunities for drug repurposing. Oncotarget 2017 Dec 19;9(4):4758-4772. PMID 29435139.
# The cells were obtained from University of North Carolina (UNC), Pediatric Preclinical Testing Program (PPT), and Coriell Institute (CI).
# qHTS cell viability assay:
# Cells were assayed in growth media at a density of 500-1,000 cells/well. Five microliters of cells were dispensed into 1,536-well, white, solid-bottom, TC-treated plates (Greiner Bio One) using a multidrop dispenser and incubated at 37 degrees C, 5% CO2, under a humidified atmosphere for 5 hours. Twenty-three nanoliters of compounds and controls (neutral control DMSO or positive control bortezomib at final concentration of 2.3 µM) were subsequently transferred by Kalypsys pintool. For primary screens, the MIPE collection was tested at 11-point dilutions (final concentrations range from 0.78 nM to 46 µM) and the NPC collection at 8-point dilutions (final concentrations range from 0.59 nM to 46 µM). Compounds tested in follow-up screens were assayed at 11-point dilutions. Cells were incubated for 48 hours, followed by addition of 3 µL of CellTiter-Glo (Promega). After a 15 min incubation at room temperature, samples were analyzed for luminescence intensity using a ViewLux High-throughput CCD imager equipped with clear filters.
# Potency is read from the fitted curve at half-maximal effect.
row,Structure (SMILES),Potency
1,O=c1[nH]nc(Sc2ncc([N+](=O)[O-])s2)n1-c1ccc2c(c1)OCCO2,10400 nM (active)
2,C=CCn1c(=O)c2cnc(Nc3ccc(N4CCN(C)CC4)cc3)nc2n1-c1cccc(C(C)(C)O)n1,1170 nM (active)
3,Cc1cnc(Nc2ccc(F)cc2Cl)nc1-c1c[nH]c(C(=O)N[C@H](CO)c2cccc(Cl)c2)c1,18500 nM (active)
4,CCC(=C(c1ccccc1)c1ccc(OCCN(C)C)cc1)c1ccccc1,inactive
5,C[C@@H](Oc1cc(-n2cnc3ccc(CN4CCN(C)CC4)cc32)sc1C(N)=O)c1ccccc1C(F)(F)F,4140 nM (active)
6,CC(C)c1nn(-c2c(Cl)cccc2Cl)c2nc(Cc3ccc(OCCO)cc3)[nH]c(=O)c12,131 nM (active)
7,O=C(C=Cc1cccc(S(=O)(=O)Nc2ccccc2)c1)NO,5370 nM (active)
8,CCCCc1nc2cc(C=CC(=O)NO)ccc2n1CCN(CC)CC,1310 nM (active)
9,NC(=O)Nc1cc(-c2cccc(F)c2)sc1C(=O)N[C@H]1CCCNC1,1470 nM (active)
10,CCNC(=O)Nc1ccc2ncc(Nc3ccc(C)cc3)nc2n1,inactive
11,CCN1CCN(Cc2ccc(-c3cc4c(N[C@H](C)c5ccccc5)ncnc4[nH]3)cc2)CC1,1510 nM (active)
12,Nc1ccccc1NC(=O)c1ccc(CNC(=O)OCc2cccnc2)cc1,2400 nM (active)
13,CC(C)(C)c1cc(NC(=O)Nc2ccc(-c3cn4c(n3)sc3cc(OCCN5CCOCC5)ccc34)cc2)no1,13100 nM (active)
14,COc1cccc2c(NCc3ccccc3)nc(-n3c(N)nc4ccccc43)nc12,208 nM (active)
15,Cc1[nH]c2ccccc2c1CCNCc1ccc(C=CC(=O)NO)cc1,4.1 nM (active)
16,CN(C)Cc1c(C(=O)NCCOc2ccc(C(=O)NO)cc2)oc2ccccc12,293 nM (active)
17,CC(C)(C)NC(=O)[C@H]1CN(Cc2cccnc2)CCN1C[C@@H](O)C[C@@H](Cc1ccccc1)C(=O)N[C@H]1c2ccccc2C[C@H]1O,20800 nM (active)
18,Cc1cc(Nc2cc(NC(=O)c3c(Cl)cccc3Cl)ccn2)nc(N)n1,269 nM (active)
19,NCC(=O)Nc1ccc(-n2nc(C(F)(F)F)cc2-c2ccc3c(ccc4ccccc43)c2)cc1,7370 nM (active)
20,Nc1ccn([C@@H]2O[C@H](CO)[C@H](O)C2(F)F)c(=O)n1,52.2 nM (active)

row,Structure (SMILES),Potency
1,C=CC(=O)Nc1cc2c(Nc3ccc(F)c(Cl)c3)ncnc2cc1C#CC(C)(C)N1CCN(C)CC1,2690 nM (active)
2,COc1cc2c(Oc3ccc(NC(=O)C4(C(=O)Nc5ccc(F)cc5)CC4)cc3F)ccnc2cc1OCCCN1CCOCC1,7370 nM (active)
3,CC(C)(C)c1cnc(CSc2cnc(NC(=O)C3CCNCC3)s2)o1,329 nM (active)
4,CC1(C)CCC(c2ccc(Cl)cc2)=C(CN2CCN(c3ccc(C(=O)NS(=O)(=O)c4ccc(N[C@H](CCN5CCOCC5)CSc5ccccc5)c(S(=O)(=O)C(F)(F)F)c4)cc3)CC2)C1,inactive
5,O=C(Cc1ccc(-c2ccc(OCCN3CCOCC3)cc2)cn1)NCc1ccccc1,92.8 nM (active)
6,CC(NCc1ccc2c(c1)nc(NC(=O)c1ccc(-c3cn[nH]c3)s1)n2CC(C)(C)O)C(C)(C)C (stereo not given),737 nM (active)
7,Cn1c2ccccc2c2c3c(c4c5ccccc5n(CCC#N)c4c21)CNC3=O,29300 nM (active)
8,CC[C@H]1CN2CCc3cc(OC)c(OC)cc3[C@H]2C[C@@H]1C[C@@H]1NCCc2cc(OC)c(OC)cc21,1470 nM (active)
9,Cc1cn(-c2cc(NC(=O)c3ccc(C)c(Nc4nccc(-c5cccnc5)n4)c3)cc(C(F)(F)F)c2)cn1,11700 nM (active)
10,Cc1c(CN2CCN(S(C)(=O)=O)CC2)sc2c(N3CCOCC3)nc(-c3cnc(N)nc3)nc12,928 nM (active)
11,COc1ccc(-n2nc(C(N)=O)c3c2C(=O)N(c2ccc(N4CCCCC4=O)cc2)CC3)cc1,233 nM (active)
12,C=CC(=O)Nc1cccc(Oc2nc(Nc3ccc(N4CCN(C)CC4)cc3)ncc2Cl)c1,2610 nM (active)
13,COc1ccc(OC)c(-c2nnc3ccc(-c4ccc(OC)c(O[C@@H]5CCOC5)c4)nn23)c1,2930 nM (active)
14,Cc1ccc(NC(=O)C2(c3ccc4c(c3)OC(F)(F)O4)CC2)nc1-c1cccc(C(=O)O)c1,8270 nM (active)
15,Cc1c(C)n(Cc2ccc(-c3ccccc3C(=O)O)cc2)c2ccc(C(=O)N[C@@H](C)c3ccc([N+](=O)[O-])cc3)cc12,9270 nM (active)
16,Cc1c(NC(=O)OC[C@@H]2COCCN2)cn2ncnc(Nc3ccc4c(cnn4Cc4cccc(F)c4)c3)c12,16500 nM (active)
17,CCn1nnc2c(N3CCOCC3)nc(-c3ccc(NC(=O)Nc4ccc(C(=O)N5CCN(C)CC5)cc4)cc3)nc21,522 nM (active)
18,C=CC(=O)Nc1cccc(Oc2nc(Nc3ccc(N4CCN(C)CC4)cc3OC)ncc2Cl)c1,16500 nM (active)
19,CCS(=O)(=O)c1cccc(-c2cc(C(=O)NC3CCN(C)CC3)c(C)c3[nH]c4ncc(C)cc4c23)c1,657 nM (active)
20,CC(C)c1cc(C(=O)N2Cc3ccc(CN4CCN(C)CC4)cc3C2)c(O)cc1O,585 nM (active)
